Screens deposited in PubChem BioAssay by Johns Hopkins Ion Channel Center.
KCNQ2 inh = blocks the rat KCNQ2 potassium channel | 310,000 compounds, 1.1% hits | CHO-K1 KCNQ2, FluxOR thallium flux, 20 min; hits give low values | O88943 | AID 2156 | B-score at 10 µM;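 active means fluorescence ratio B-score at most minus 3 library SDs, with starting brightness B-score within 2 library SDs, cut at about -5.5 in these data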
KCNQ2 enhance = KCNQ2 (rat) channel potentiation | CHO-K1 KCNQ2, FluxOR thallium flux fluorescence; hits give high values | B-score at 10 µM | 310,000 compounds, 0.54% hits | AID 2239;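 active means fluorescence ratio B-score at least 3 SD of library B-scores, with initial fluorescence B-score within 3 of them, cut at about 5.3 in these data; same plate scores as AID 2156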;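 further: B-score of peak minus minimum over baseline fluorescence ratio after K+ and Tl+ stimulus; positive B-score means potentiation of KCNQ2 with more thallium influx and brighter signal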
A number is an active result; – = inactive; · = not tested or not shown. This is a sample that favours compounds with a hit; in the whole collection about 1.6% have one here.

SMILES	KCNQ2 inh	KCNQ2 enhance
CCC(=O)c1ccc(OCC(=O)OCC(=O)NCC2CCCCC2)cc1	–	–
CSc1ncccc1C(=O)N1CCCC(N2CCN(c3ccccc3F)CC2)C1 (stereo not drawn)	–	–
CCOC(=O)c1ccccc1NC(=O)N1CCn2c(C)ccc2C1CC (stereo not drawn)	-6.2	–
NNC(=O)c1ccc(S(=O)(=O)N2CCc3ccccc32)cc1	–	·
CCN(CC)CCNc1nc(-c2ccccc2)nnc1C(F)(F)F	–	9
COc1ccc2oc(C(=O)N3CCN(C(=O)c4ccco4)CC3)c(C)c2c1	–	–
CC(C)N(C(=O)CSc1nc2ccccc2n1Cc1ccccc1)C(C)C	–	·
Cc1ccc(NC(=O)OCCN2CCN(Cc3ccccc3)CCC2=O)cc1C	–	·
CCCc1cc(=O)n2nc(N3CCC(C(=O)NCc4ccco4)CC3)sc2n1	–	·
Cc1ccc(S(=O)(=O)NC(=S)NC2CCCCC2)cc1	–	–
CC(C)c1ccc(/C=C/C(=O)n2nnc3ccccc32)cc1	-6.21	–
CN(C)CCCn1c2c(c(SCC(=O)Nc3nccs3)nc1=O)CCC2	–	·
COc1ccc2oc(C(=O)N(C)Cc3ccc4c(c3)OCCO4)c(C)c2c1	-6.7	–
O=C(CSc1nc(O)cc(=O)n1-c1ccccc1)Nc1ccc(Br)cn1	–	–
CCOC(=O)c1c(C)[nH]c(C)c1S(=O)(=O)NCCN1CCN(c2ccccc2F)CC1	–	·
CCOC(=O)CC1(NC(=O)C2CCC(=O)N(CCc3ccccc3)C2)CCCCC1 (stereo not drawn)	-6.35	–
O=C(CN(C(=O)CNC(=O)c1ccco1)c1ccc(F)cc1)NC1CCCC1	–	–
COc1cc(Cl)c(C)cc1NC(=O)CNC(C)c1ccccc1OC (stereo not drawn)	-5.85	–
COC(=O)c1c(C(=O)OC)c(-c2ccc(Br)cc2)n2c1CS(=O)C2 (stereo not drawn)	–	–
Cc1ccc(NC(=O)C(=O)NNC(=O)c2ccccc2C)cc1Cl	–	12
CC1CCCCN1C(=O)c1cc2nc(-c3ccccc3)cc(-c3ccccc3)n2n1 (stereo not drawn)	-5.7	–
CCC(C)Sc1ccc([C@H]2N[C@@](Cc3ccccc3)(C(=O)OC)[C@H]3C(=O)N(CC)C(=O)[C@@H]23)cc1OC (stereo partly drawn)	–	–
OCCC1CN(CC2CCCCC2)CCN1CC1CCCCC1 (stereo not drawn)	–	6.8
COc1cccc(-c2noc(C3CCCN(S(=O)(=O)c4cccc(Cl)c4C)C3)n2)c1 (stereo not drawn)	-6	–
COc1ccc2nc(/N=C/c3c(C)[nH]n(-c4ccc(C)cc4C)c3=O)sc2c1	–	20
SMILES	KCNQ2 inh	KCNQ2 enhance
CC1Cc2c([nH]c3ccccc23)C(=O)N1 (stereo not drawn)	–	·
Cc1cccc(C)c1OCC(=O)Nc1ccccc1C(F)(F)F	-7	–
COc1cc(C)nc(N(Cc2ccccc2)S(=O)(=O)c2ccccc2)n1	–	·
CC(NC(=O)/C=C/c1ccccc1[N+](=O)[O-])C1CC2CCC1C2 (stereo not drawn)	-6.2	–
O=C(COc1ccccc1)Nc1nnc(S(=O)(=O)Nc2ccccc2)s1	–	·
O=C(CN(c1cccc(Br)c1)S(=O)(=O)c1ccccc1)N/N=C/c1cc([N+](=O)[O-])ccc1O	–	–
O=C(NCCCn1ccnc1)c1ccc(S(=O)(=O)N2CCOCC2)cc1	–	·
COc1ccc(CCN2CC(C(=O)NCCc3ccccn3)CCC2=O)cc1 (stereo not drawn)	–	–
CCOc1ccccc1NC(=O)c1cccc2c1C(=O)N(C1CCCCC1)C2	-6.33	–
CCOc1cc(N2CCOCC2)c(OCC)cc1NC(=O)CN1CCC(Cc2ccccc2)CC1	–	6.1
COc1cccc(N2CCN(c3ncnc4c3[nH]c3ccc(F)cc34)CC2C)c1 (stereo not drawn)	-11.2	–
c1ccc(Cc2nn3c(C4COc5ccccc5O4)nnc3s2)cc1 (stereo not drawn)	–	·
O=C(Nc1ccc(Cl)c(Cl)c1)Nc1ccc(Br)cc1F	–	·
Cc1ccc(Nc2nc(-c3ccc(C)cc3)c(CC(=O)O)s2)cc1	–	–
Cc1cccc(-c2nc(NCCCN3CCOCC3)c3ccccc3n2)c1	-5.9	–
O=C(NCC1COc2ccccc2O1)c1ccc(Br)s1 (stereo not drawn)	-6.2	–
O=C(NCCc1ccccc1F)N[C@@H](Cc1ccccc1)C(=O)O	–	·
Cc1cc(C)c2nc(N3CCCC(C(=O)NC4CCCC4)C3)sc2c1 (stereo not drawn)	–	–
CN(CCCNC(=O)CSc1cc(=O)n(C)c2cc(Cl)ccc12)Cc1ccccc1	–	–
O=C(N/N=C/c1cccc(Oc2ccccc2)c1)c1cccc(Br)c1	–	·
CC(C)CCn1c(SCC(=O)NC2CC2)nc2cc(Cl)ccc2c1=O	–	–
O=S(=O)(Nc1ccc(S(=O)(=O)Nc2ncccn2)cc1)c1ccc(Cl)cc1	–	–
Cc1ccccc1C(=O)Nc1ccccc1NC(=O)c1ccccc1Br	–	·
O=C(NC(=Nc1nc2ccccc2o1)NC(=O)c1ccccc1)c1ccccc1	–	·
O=C(O)c1ccc(C(=O)O)c(C(=O)c2ccc(NC(=O)c3ccccc3)cc2)c1	–	–
COc1ccc(-c2cnc(SCC(=O)Nc3cc(C)on3)n2Cc2ccco2)cc1	–	·
CCOc1cc(CNCCSc2nnnn2C)cc(Br)c1OCc1ccccc1F	–	–
O=C(COc1coc(CN2CCN(c3ccccc3)CC2)cc1=O)NC1CCCCC1	–	·
